Screen size: about 310,000 compounds; about 14,000 (4.5%) showed an effect of 50% or more. Effects have a minus sign here. This excerpt belongs to a sample that is enriched for strong results.
Molecular target: human ether-à-go-go-related gene (hERG) potassium channel (human, UniProt Q12809)
Test: primary screen, population patch clamp on CHO cells stably expressing hERG; higher = less effect of the substance
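Note: peak tail current of the secondary pulse compared with the same well before compound.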

Sequence of human ether-à-go-go-related gene (hERG) potassium channel (Q12809 whole entry, looked up): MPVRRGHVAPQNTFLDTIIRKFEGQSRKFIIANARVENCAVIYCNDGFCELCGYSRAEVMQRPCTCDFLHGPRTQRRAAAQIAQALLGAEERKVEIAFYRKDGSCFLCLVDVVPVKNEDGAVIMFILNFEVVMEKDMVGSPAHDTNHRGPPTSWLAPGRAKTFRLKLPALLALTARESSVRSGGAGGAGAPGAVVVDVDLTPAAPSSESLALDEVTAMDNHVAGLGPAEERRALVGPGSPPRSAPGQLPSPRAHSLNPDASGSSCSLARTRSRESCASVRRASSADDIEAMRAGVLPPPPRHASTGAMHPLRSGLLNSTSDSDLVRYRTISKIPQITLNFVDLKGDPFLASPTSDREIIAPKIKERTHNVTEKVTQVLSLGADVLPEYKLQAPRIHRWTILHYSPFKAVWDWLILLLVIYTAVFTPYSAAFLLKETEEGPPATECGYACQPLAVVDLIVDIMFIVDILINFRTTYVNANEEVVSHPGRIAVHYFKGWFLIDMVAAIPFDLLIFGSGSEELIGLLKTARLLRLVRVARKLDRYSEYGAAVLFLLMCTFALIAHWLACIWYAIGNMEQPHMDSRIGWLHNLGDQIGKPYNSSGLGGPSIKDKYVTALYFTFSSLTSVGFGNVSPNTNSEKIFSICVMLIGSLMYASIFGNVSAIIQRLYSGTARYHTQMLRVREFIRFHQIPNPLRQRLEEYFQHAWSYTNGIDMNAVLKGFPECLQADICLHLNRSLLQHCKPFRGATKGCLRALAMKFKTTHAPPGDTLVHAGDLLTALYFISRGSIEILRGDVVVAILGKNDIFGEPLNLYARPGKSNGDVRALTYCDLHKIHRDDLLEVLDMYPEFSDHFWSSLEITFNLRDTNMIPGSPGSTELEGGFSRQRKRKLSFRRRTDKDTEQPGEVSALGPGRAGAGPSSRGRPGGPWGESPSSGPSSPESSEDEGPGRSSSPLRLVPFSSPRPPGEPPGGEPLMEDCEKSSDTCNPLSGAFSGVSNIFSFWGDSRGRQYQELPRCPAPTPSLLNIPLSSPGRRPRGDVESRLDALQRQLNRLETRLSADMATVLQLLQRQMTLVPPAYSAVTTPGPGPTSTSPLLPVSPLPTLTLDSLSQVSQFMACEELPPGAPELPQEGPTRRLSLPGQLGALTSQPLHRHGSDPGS

Compound | hERG current change (%, negative = inhibition) at 10uM
Cn1nccc1C(=O)N1CCCC(C(=O)c2ccc(C(F)(F)F)cc2)C1 (centres unmarked) | 6.14%
CC1CCN(C(=O)CNC(=O)Cc2ccccc2)CC1 | 9.53%
Cc1ccc(N2CCCn3c2cc(C)c(C#N)c3=O)cc1C | -21.4%
Cc1cc(Br)c(NC(=O)CN(C)CCOc2ccccc2)c(Br)c1 | -19.5%
COc1ccc(-c2nnnn2C)cc1S(=O)(=O)NCc1ccccc1 | -13.9%
O=C(O)c1c(-n2cccc2)sc2c1CCCC2 | 24.4%
O=C(CSc1nc2ccccc2c(=O)n1-c1ccccc1F)NC1CCS(=O)(=O)C1 (centres unmarked) | -57%
Cc1cc(N/N=C/c2ccco2)c2ccccc2n1 | 16.6%
Cc1c(C(=O)Nc2c(C)n(C)n(-c3ccccc3)c2=O)oc2ccc(Cl)cc12 | -51.3%
CCOC(=O)c1ccc(NC(=S)N(CCCN2CCCC2)Cc2cccs2)cc1 | -67.5%
COc1ccc(C(=O)N/C(=C\c2cccs2)C(=O)N2CCN(C)CC2)cc1OC | -56.4%
N#CCCn1cc(C(=O)Nc2ccc([N+](=O)[O-])cc2)c(-c2cccs2)n1 | -59.7%
O=C(CSc1nnnn1C1CC2C=CC1C2)Nc1ccc(C(=O)O)cc1 (centres unmarked) | -6.04%
CC(C)(C)OC(=O)NNC(=O)NC12CC3CC(CC(C3)C1)C2 | -4.97%
COc1cc(N2Cc3ccccc3C2)ccc1C=O | -3.61%
Cc1ccc(NC2CCCN(C(=O)c3ccccc3N3CCOCC3)C2)cc1C (centres unmarked) | -0.641%
CCC(C)NS(=O)(=O)c1ccc(OCC(=O)Nc2ccc3c(c2)OCCO3)cc1 (centres unmarked) | -26.3%
COc1ccc(OC)c(/C=C/C(=O)Oc2ccc(C(C)=O)cc2)c1 | 13.8%
Cn1c(=O)oc2cc(S(=O)(=O)N3CCC(C(=O)NCc4ccc(F)cc4)CC3)ccc21 | -8.93%
Cc1ccc2c(ccc[n+]2CC(=O)c2ccccc2)c1.[Br-] | -13.1%
CCn1cc(CNCc2cn(-c3ccccc3C)nc2-c2ccc(OC)c(F)c2)cn1 | -22%
CCOC(=O)C1(Cc2cccc(OC)c2)CCN(C/C=C/c2ccccc2)CC1 | -75.9%
Cc1ccccc1NC(=O)c1ccc([N+](=O)[O-])o1 | 11.5%
COc1cc(C(=S)N2CCCC2)ccc1OCC(N)=O | 17.8%
O=C(CCc1nc2ccccc2c(=O)[nH]1)N1CCN(S(=O)(=O)c2ccc(F)cc2)CC1 | -27.6%
Cc1cccc2sc(N(CCCN(C)C)C(=O)c3sc4ccccc4c3Cl)nc12.Cl | -13.5%
O=C(COc1ccc(Br)cc1Cl)NC1CCN(Cc2ccccc2)CC1 | -67.3%

Compound | hERG current change (%, negative = inhibition) at 10uM
COc1ccc(NC(=O)CC2C(=O)N(c3ccc(OC)cc3)C(=O)N2C(C)C)cc1 (centres unmarked) | -5.34%
CC(=O)N1Cc2cc(N)ccc2Oc2ccccc21 | 9.9%
COc1ccc(NC(=O)c2ccc(NCCCN3CCOCC3)c([N+](=O)[O-])c2)cc1 | -3.71%
Cc1c(C(=O)N2CCCC2)c(S(=O)(=O)Nc2cccc(Br)c2)c(C)n1C | 6.99%
CCC(=O)N1CCc2cc(S(=O)(=O)CCC(=O)N3CCN(c4ccccc4)CC3)ccc21 | 3.15%
Cl.OC(CNC1CCCC1)COCCOc1ccc(Br)cc1 (centres unmarked) | -27.4%
O=C(COc1ccccc1)N1CCN(C(=O)COc2ccccc2)CC1 | -32.2%
Cc1ccc(S(=O)(=O)N2CCC(C(N)=O)CC2)cc1C(=O)NC1CCCCC1 | 18.9%
N#CCOC(=O)c1c2c(nc3ccccc13)CCC2 | -23.1%
Cc1onc(-c2c(Cl)cccc2Cl)c1C(=O)NCCCN1CCOCC1 | 3.09%
COc1ccccc1N1CCN(CCCNC(=O)C2CCCN(c3ncnc4c3nc3n4CCCCC3)C2)CC1 (centres unmarked) | -40.3%
CCOC(=O)[C@H]1CCC[C@@H](NS(=O)(=O)c2ccc(NC(C)=O)cc2)C1 | 14.1%
O=C(O)C(=O)O.O=[N+]([O-])c1cccc(CN2CCN(Cc3ccc(Br)cc3)CC2)c1 | -72.4%
CCCCOc1ccc(C(C)(O)CCN2CCOCC2)cc1 (centres unmarked) | -2.97%
Cc1ccc(S(=O)(=O)NC(CC(=O)NCC2CCCO2)c2ccco2)cc1 (centres unmarked) | 24.9%
NC(=O)c1c(NC(=O)C2c3ccccc3Oc3ccccc32)sc2c1CCCCC2 | 6.4%
COc1ccccc1NC(=O)CC1C(=O)Nc2c1c(=O)n(C)c(=O)n2C (centres unmarked) | 4.88%
CC(=O)c1ccc(NC(=O)COc2ccccc2C(=O)Nc2ccccc2)cc1 | 9.66%
O=C(CNc1ccc2c(c1)OCO2)N/N=C\c1ccccc1Cl | 3.98%
O=C(Nc1ccc2oc(-c3cccnc3)nc2c1)c1ccc2c(c1)OCCO2 | 20.2%
O=C(NCc1cccs1)c1cc(-c2cccc(Cl)c2)on1 | -16.1%
O=C(Nc1ccc(Cl)cc1)OCc1cc(-c2ccccc2Cl)on1 | 7.51%
c1ccc2c(N3CCCCC3)nc(N3CCCC3)nc2c1 | -69.6%
CC1(C)CC2CN(C(=O)Cc3ccccc3)C(C)(C2)C1 (centres unmarked) | 0.0688%
O=C(CN1CCN(S(=O)(=O)c2ccc(F)cc2)CC1)Nc1ccc(Cl)c(C(F)(F)F)c1 | 9.48%
COc1ccc(/C=N/Nc2cc(C)nc3ccc(OC)cc23)c(OC)c1 | -50.1%

— article PMC4336329 (PLoS ONE, 2015)
